Source: PubChem (National Center for Advancing Translational Sciences (NCATS))
The full list was thinned out, with hits kept by preference.
VDR inh: vitamin D3 receptor (human) inhibition. VDR-SRC2-3 peptide fluorescence polarization, 2 h. AID 504847. P11473. Potency, µM, hits mostly inhibitors. hit rate 0.93% among 400,000
Target sequence (P11473 whole entry, looked up): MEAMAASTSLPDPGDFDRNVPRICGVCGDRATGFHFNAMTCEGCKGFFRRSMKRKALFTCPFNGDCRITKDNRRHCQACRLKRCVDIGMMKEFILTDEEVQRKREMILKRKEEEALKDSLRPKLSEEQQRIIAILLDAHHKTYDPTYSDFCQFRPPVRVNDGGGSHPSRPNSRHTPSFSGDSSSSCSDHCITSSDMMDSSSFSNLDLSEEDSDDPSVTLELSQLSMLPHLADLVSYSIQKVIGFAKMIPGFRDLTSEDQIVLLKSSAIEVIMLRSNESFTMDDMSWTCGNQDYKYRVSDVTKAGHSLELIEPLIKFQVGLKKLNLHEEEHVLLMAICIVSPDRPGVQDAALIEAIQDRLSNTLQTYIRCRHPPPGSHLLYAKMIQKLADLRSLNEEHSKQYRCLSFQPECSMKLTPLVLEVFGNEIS
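Reagent solutions, kept cold and dark, are dispensed first; compounds are then pinned in at 23 nl, plates briefly spun, and incubated 2 h at ambient temperature. Inhibition of VDR–SRC2-3 peptide binding is read by fluorescence polarization.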
G9a block: G9a (human) methyltransferase inhibition; Q96KQ7; G9a H3K9 monomethylation, AlphaScreen, 2 h; Potency, µM (titrated, usually from 102 µM), usual class: inhibitors; hit rate 8.8% among 350,000; also: nearly all actives have a fitted effect of over 75% in size
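Chemiluminescent proximity detection of H3K9 monomethylation, read after 10 min bead incubation in the dark. Reaction: 20 nM G9a, 500 nM biotin-H3K9 peptide, 20 uM SAM cofactor, 2 h, room temperature, following 15 min enzyme-compound preincubation.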
Glioma ERSR ind: induces the endoplasmic reticulum stress response in human glioma cells. U87-MG GRP78 promoter luciferase reporter, 16 h. Potency, µM, most hits filed as activators. hit rate 0.02% among 420,000; also: series mostly up to about 76 µM; nearly all actives have a fitted effect of over 35% in size
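ERSR induction read as luciferase luminescence (Bright-Glo, 10 min at room temperature) in stably transfected human U87-MG glioma cells exposed to compounds for 16 h, using GRP78 as sensor.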
ALOX12 inh: inhibitors of human 12S-lipoxygenase ALOX12; P18054; purified 12hLO, xylenol orange hydroperoxide absorbance; Potency, µM (titrated, usually from 108 µM), hits mostly inhibitors; hit rate 1.1% among 580,000; AID 1671190
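Purified human 12hLO at 150 nM in 25 mM Hepes, 0.01% Triton X-100, pH 7.0, preincubated 15 min at room temperature with compound. Reaction started with 40 uM arachidonic acid, 30 min at room temperature. Hydroperoxide measured by Fe-xylenol orange, 573/405 nm absorbance ratio.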
Sfp PPTase inh: inhibitors of Bacillus subtilis Sfp phosphopantetheinyl transferase. Biochemical Sfp PPTase activity, qHTS. hit rate 3.5% among 310,000. Potency, µM, actives largely listed as inhibitors;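 also: the enzyme is Sfp with the accession as filed and its product quenches rhodamine fluorescence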
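Reaction rates are the 30-min fluorescence difference (ex 525, em 598 nm) in wells containing 15 nM Sfp, 5 uM rhodamine-CoA and 12.5 uM BHQ-2-YbbR at pH 7.6 with 10 mM MgCl2.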
Each line names hits and unclear results; the compound was inactive in the other large screens. Calls follow the shape of the dose curve; as a rule, active = well fitted curve in the direction sought with a large enough effect; inconclusive = small, poorly fitted or top-dose-only effect, or another doubt; inactive = no such curve, though single readings can be large; an effect the other way counts as inactive or inconclusive.

C=CCSc1nnc(NC(=O)C2=COCCO2)s1	G9a block 35µM (no result: Sfp PPTase inh)
CCCNc1nc2ccccc2nc1C(=O)Nc1ccc(C(=O)OCC)cc1	none (no result: VDR inh, G9a block, Glioma ERSR ind, Sfp PPTase inh)
O=C(NCc1ccco1)c1c2c(nc3ccccc13)CCC2	G9a block 40µM, Sfp PPTase inh 50µM
Cc1onc(-c2c(F)cccc2Cl)c1C(=O)NCc1ccco1	none
Cc1ccc(C(=O)Nc2ccccc2SCc2cc(=O)n3oc(C)cc3n2)cc1	none (no result: VDR inh, G9a block, Glioma ERSR ind, Sfp PPTase inh)
ON=C1c2cc(OCCN3CCCCC3)ccc2-c2ccc(OCCN3CCCCC3)cc21	VDR inh inconclusive (no result: G9a block, ALOX12 inh)
COc1cc(/C=C2/C(=O)NN(c3ccccc3)C2=O)cc(Br)c1O	VDR inh inconclusive, G9a block 40µM, Glioma ERSR ind inconclusive
Fc1ccccc1-n1cc(-c2ccccc2)[nH]c1=S	G9a block 3.5µM, ALOX12 inh inconclusive
CCCc1ccc(CN2CCCC(O)(CN(C)C)C2)o1 (stereo unspecified)	none (no result: VDR inh, G9a block, Glioma ERSR ind, Sfp PPTase inh)
CCCCn1nnnc1CN1CCCC1c1ccc2c(c1)OCCO2 (stereo unspecified)	none (no result: VDR inh, G9a block, Glioma ERSR ind, Sfp PPTase inh)
Cc1ccc(-c2cc(C(=O)Nc3ccc(S(=O)(=O)Nc4onc(C)c4C)cc3)c3ccccc3n2)cc1	G9a block 44.7µM, ALOX12 inh 35.5µM
CC(C)c1noc(CCCC(=O)Nc2cccc(OC3CCCC3)c2)n1	none (no result: VDR inh, G9a block, Glioma ERSR ind, Sfp PPTase inh)
CCNC(=O)COC(=O)C1CCC(=O)N(c2ccc(OC)cc2)C1c1ccc(OC)cc1 (stereo unspecified)	none
COC(=O)NNC(=O)c1ccc(Cl)cc1Cl	none
CCCC(c1nnnn1CCOC)N1CCN(C(=O)c2ccco2)CC1 (stereo unspecified)	G9a block 45µM, ALOX12 inh inconclusive
CCc1noc(-c2ccn3c(CNC(=O)c4ccc(C)c(C)c4)nnc3c2)n1	none (no result: VDR inh, G9a block, Glioma ERSR ind, Sfp PPTase inh)
CCN1CCN(CC(=O)Nc2oc3ccccc3c(=O)c2-c2ccc(OC)c(OC)c2)CC1	none (no result: VDR inh, G9a block, Glioma ERSR ind, Sfp PPTase inh)
O=C(CN1CCN(C(=O)c2ccc(I)cc2)CC1)N1CCCCC1	none (no result: VDR inh, G9a block, Glioma ERSR ind, Sfp PPTase inh)
CC1(c2ccccc2)NC(=O)N(CC(=O)Nc2ccccc2C(=O)NC2CC2)C1=O (stereo unspecified)	none
Cc1ccc(-c2[nH][nH]c(=O)c(=O)c2N=Nc2ccccc2)cc1	G9a block 45µM
CSc1ccc(Sc2ccc(SC)cc2)cc1	none (no result: VDR inh, G9a block, Glioma ERSR ind, Sfp PPTase inh)
Cc1ccc(NC(=O)c2cc(N3C(=O)C=CC3=O)ccc2Cl)cc1C	VDR inh 35.5µM, G9a block 1.58µM, ALOX12 inh 3.55µM, Sfp PPTase inh 14.1µM
C=CCn1c(SCC(C)=O)nc2scc(-c3ccco3)c2c1=O	VDR inh 79µM, G9a block 7.9µM, ALOX12 inh inconclusive, Sfp PPTase inh 7.1µM
Cc1csc2c(=O)sc(NC(=O)c3cccs3)nc12	G9a block inconclusive
Cc1ccc(C2CCCN2C(=O)Cn2nc(C)c3ccccc3c2=O)cc1 (stereo unspecified)	none (no result: VDR inh, G9a block, Glioma ERSR ind, Sfp PPTase inh)
CC(Sc1nnc(N)s1)C(=O)c1c(N)n(C)c(=O)n(C)c1=O (stereo unspecified)	G9a block 50.1µM (no result: Sfp PPTase inh)
Cc1ccc2[nH]c3c(c2c1)CCCC3NCCO (stereo unspecified)	G9a block 50µM
CC(C)(C)C(=O)NC1CCCc2ccccc21 (stereo unspecified)	none (no result: VDR inh, G9a block, Glioma ERSR ind, Sfp PPTase inh)
COc1ccccc1CNC(=O)COC(=O)c1cc(C)nc2ccccc12	none (no result: G9a block, Sfp PPTase inh)
COc1ccc(C(C2C(=O)CC(C)(C)CC2=O)C2C(=O)CC(C)(C)CC2=O)cc1CO	VDR inh inconclusive, G9a block inconclusive, Sfp PPTase inh 56µM
CCOC(=O)c1ccc(N2C(=O)c3n[nH]c(-c4ccco4)c3C2c2ccc(F)cc2)cc1 (stereo unspecified)	G9a block 11µM, ALOX12 inh inconclusive (no result: Sfp PPTase inh)
COc1ccc(CNc2oc(Cc3cccc4ccccc34)nc2C#N)cc1	G9a block inconclusive
CCN1/C(=C\C=C2\C(=O)N(C)C(=S)N2C)Sc2ccccc21	G9a block inconclusive, Sfp PPTase inh 40µM
COCCn1c(=N)c(C(=O)NCc2ccco2)cc2c(=O)n3ccccc3nc21	G9a block 56µM
CSc1ccc(/C=N/n2c(COc3ccccc3)n[nH]c2=S)cc1	G9a block 22µM
C/C(=N\NC(=O)c1cccc2ccccc12)c1ccc(C)s1	none (no result: VDR inh, G9a block, Glioma ERSR ind, Sfp PPTase inh)
CCCCc1n[nH]c(=S)n1Cc1ccc(C)cc1	G9a block 1.8µM, ALOX12 inh inconclusive
COc1ccccc1CN1CCN(Cc2ccc3ccccc3c2)CC1	G9a block 7.9µM, ALOX12 inh inconclusive, Sfp PPTase inh inconclusive
COc1ccc(CN[C@H]2CS(=O)(=O)C[C@@H]2S(=O)(=O)c2ccc(F)cc2)cc1OC	none (no result: VDR inh, G9a block, Glioma ERSR ind, Sfp PPTase inh)
